# Results as given in PMC5540273 (PLoS ONE, 2017).
# Tested on: TXK
# Conditions: concentration: 1 μM,replicates: in singlicate; n = 1
# 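Further: KINOMEscan kinase panel screen.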
row,Compound,%Inh [%]
1,COc1cc2ncn(-c3cc(OCC4CCCCC4)c(C(N)=O)s3)c2cc1OC [GSK204559],0
2,NC(=O)c1ccc(-c2cc3ncnc(SCC(=O)O)c3s2)cc1,0
3,COc1ccc(Nc2nccc(N3CCC(NC(=O)c4cccc(C#N)c4)C3)n2)cc1 (centres unmarked) [GSK1379730],41
4,CCOC(=O)N1CCC(n2cnc(-c3ccc(F)cc3)c2-c2ccnc(N)n2)CC1 [SB-219952],16
5,CCN1CCN(CCCC(=O)Nc2n[nH]c3nc(-c4ccc(O)cc4)c(Br)cc23)CC1 [SB-731579],0
6,CC(=O)c1c(-c2ccncc2)[nH]c(-c2ccncc2)c1C [GW493036],35
7,O=c1[nH]cc(-c2ccc(O)cc2)c2sc(-c3ccncc3)cc12 [GSK1033723],5
8,C[C@@H]1CCN(C(=O)N2CCCC2)C[C@@H]1N(C)c1ncnc2[nH]ccc12,4
9,CCn1c(-c2nonc2N)nc2cncc(Br)c21 [SB-738004],0
10,Cc1n[nH]c2cc(Nc3ccnc(Nc4cccc(CN5CCOCC5)c4)n3)ccc12 [GW682569],60
11,O=C(NOCC1CC1)c1cc(Br)c(F)c(F)c1Nc1ccc(I)cc1Cl,0
12,Cn1cc(-c2cccc3c(N)c(C(N)=O)nnc23)cn1,0

# Tested on: TYK2(JH1domain-catalytic)
# Conditions: concentration: 1 μM,replicates: in singlicate; n = 1
row,Compound,%Inh [%]
1,CN(c1cccc(CNc2nc(Nc3ccc4c(c3)CC(=O)N4)ncc2C(F)(F)F)c1)S(C)(=O)=O,58
2,CC(=O)Nc1ccc(-c2cc3ncnc(SCC(=O)O)c3s2)cc1,37
3,COc1cccc(OC)c1C(=O)Nc1cccc(-c2nn3ccccc3c2-c2ccnc(Nc3cccc(F)c3)n2)c1 [GSK361065],0
4,CC(C(=O)NC1CCN(c2ccnc(Nc3ccc(F)cc3)n2)C1)c1ccc(Cl)cc1 (centres unmarked) [GSK1379713],9
5,Cc1ccc(CC(=O)N2CCc3cc(-c4cn(C)c5ncnc(N)c45)ccc32)cc1 [GSK2634758],0
6,Cl.Nc1n[nH]c2cc(-c3ccccn3)ccc12 [GSK2189892],0
7,Cl.c1ccc(Oc2ccc(Nc3ccnc4cc(-c5ccc(CN6CCNCC6)o5)ccc34)cc2)nc1 [GW567142],3
8,c1ccc(Oc2ccc(Nc3ccnc4ccc(-c5ccccn5)cc34)cc2)cc1 [GW407034],7
9,COc1cccc(C2=C(Nc3cccc(Cl)c3)C(=O)NC2=O)c1 [SB-341556],14
10,C[C@@H](Oc1cc(-n2cnc3cc(-c4cnn(C)c4)ccc32)sc1C(N)=O)c1ccccc1Cl [GSK580432],45
11,O=C(Nc1n[nH]c2cc(-c3ccco3)ccc12)C1CC1 [SB-737447],21
12,COc1cc2nccc(Nc3ccc(Oc4ccccc4)cc3)c2cc1OC.Cl [GI261656],4
13,CN(c1ccccc1CNc1nc(Nc2ccc3c(c2)CC(=O)N3)ncc1C(F)(F)F)S(C)(=O)=O,88
14,N#Cc1cccc(C(=O)NC2CCN(c3ccnc(Nc4ccc(F)cc4)n3)C2)c1 (centres unmarked) [GSK1379708],14
15,COc1cccc(CNC(=O)NC2CCN(c3ccnc(Nc4cc(OC)c(OC)c(OC)c4)n3)C2)c1 (centres unmarked) [GSK1379765],54
16,Cc1ccc2c(-c3ccnc(Nc4ccc(C(F)(F)F)cc4)n3)cnn2n1 [GW819776],5
17,O=C(Nc1ccc(Oc2ccc3nc(NC(=O)C4CC4)cn3n2)c(F)c1)c1cccn(-c2ccccc2)c1=O,0
18,CS(=O)(=O)Nc1ccc(-c2ccnc3[nH]ccc23)cc1 [GSK993273],99.6
19,CNC(=O)c1ccccc1Nc1nc(Nc2cccc(CS(C)(=O)=O)c2)ncc1C.O=CO [GSK1520489],99.6
20,O=C(Nc1cccc(C(F)(F)F)c1)c1cccc(Oc2ccc3nccn3n2)c1,23
21,COC(=O)Nc1nc2cc(Oc3ccc(NC(=O)Nc4cc(C(F)(F)F)ccc4Cl)cc3)ccc2[nH]1.Cl [GW697465],14
22,CC(C)c1nc(-c2cccc(NS(=O)(=O)c3ccccc3)c2)c(-c2ccnc(Nc3ccc4c(c3)CN(C)CC4)n2)s1 [GSK1649598],55
23,CC(=O)Nc1nc2cnc(Nc3cc(NC(=O)c4cccc(CC(C)(C)C#N)c4)ccc3C)nc2s1,0
